Hits are enriched below; roughly 10% of the tested compounds scored in any of these assays.
GPT2 inhibitor = inhibitors of human GPT2 alanine aminotransferase | Recombinant GPT2, coupled pyruvate oxidase/HRP Amplex Red fluorescence | Q8TD30 | Potency, µM (doses to about 57.7 µM), inactives show top-dose activity change, negative = inhibition, hits mostly inhibitors | 100,000 compounds, 0.25% hits | AID 1671188; further: nearly all actives have a fitted effect of over 60% in size
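Recombinant GPT2 (10ng/uL) with 250uM a-KG and 2mM L-alanine, 30 min at room temperature, in HEPES pH 7.5 buffer. Pyruvate detected by pyruvate oxidase/HRP/Amplex Red fluorescence after 30 min in the dark; AOA (50uM) as positive control.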
NIH3T3 tox = kills NIH 3T3 cells; 94,000 compounds, 4.3% hits; Potency, µM (highest dose often 96.7 µM), for the others: at the highest dose activity change, negative = cytotoxicity, usual class: inhibitors; NIH 3T3 viability, CellTiter-Glo ATP luminescence, 48-72 h; further: nearly all actives have a fitted effect of over 55% in size
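NIH 3T3 cells at 400 cells/well received 23 nL of compound by pintool and were incubated 48 or 72 h at 37 °C. Viability was read as ATP-coupled CellTiter-Glo luminescence.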
Luciferase inh = inhibitors of firefly (Photinus pyralis) luciferase. Potency, µM (highest dose often 115 µM), most hits filed as inhibitors. P08659. purified P. pyralis luciferase, luminescence, biochemical. 76,000 compounds, 2.5% hits; further: nearly all actives have a fitted effect of over 65% in size
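FLuc 10nM, D-luciferin 10uM, ATP 10uM, Mg acetate 10mM, Tris acetate pH 7.5, Tween/BSA; cpd qHTS; enzyme added last; CCD luminescence.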
NPR1 antag = antagonists of human natriuretic peptide receptor Npr1 | HEK293 hNpr1 GloSensor cGMP, ANP-stimulated luminescence | Potency, µM (titrated, usually from 46.3 µM), without a hit: at the top dose activity change, negative = inhibition, actives largely listed as inhibitors | P16066 | 76,000 compounds, 1.6% hits; calls by dose curve; further: nearly all actives have a fitted effect of over 60% in size
Target sequence (P16066 whole entry, looked up): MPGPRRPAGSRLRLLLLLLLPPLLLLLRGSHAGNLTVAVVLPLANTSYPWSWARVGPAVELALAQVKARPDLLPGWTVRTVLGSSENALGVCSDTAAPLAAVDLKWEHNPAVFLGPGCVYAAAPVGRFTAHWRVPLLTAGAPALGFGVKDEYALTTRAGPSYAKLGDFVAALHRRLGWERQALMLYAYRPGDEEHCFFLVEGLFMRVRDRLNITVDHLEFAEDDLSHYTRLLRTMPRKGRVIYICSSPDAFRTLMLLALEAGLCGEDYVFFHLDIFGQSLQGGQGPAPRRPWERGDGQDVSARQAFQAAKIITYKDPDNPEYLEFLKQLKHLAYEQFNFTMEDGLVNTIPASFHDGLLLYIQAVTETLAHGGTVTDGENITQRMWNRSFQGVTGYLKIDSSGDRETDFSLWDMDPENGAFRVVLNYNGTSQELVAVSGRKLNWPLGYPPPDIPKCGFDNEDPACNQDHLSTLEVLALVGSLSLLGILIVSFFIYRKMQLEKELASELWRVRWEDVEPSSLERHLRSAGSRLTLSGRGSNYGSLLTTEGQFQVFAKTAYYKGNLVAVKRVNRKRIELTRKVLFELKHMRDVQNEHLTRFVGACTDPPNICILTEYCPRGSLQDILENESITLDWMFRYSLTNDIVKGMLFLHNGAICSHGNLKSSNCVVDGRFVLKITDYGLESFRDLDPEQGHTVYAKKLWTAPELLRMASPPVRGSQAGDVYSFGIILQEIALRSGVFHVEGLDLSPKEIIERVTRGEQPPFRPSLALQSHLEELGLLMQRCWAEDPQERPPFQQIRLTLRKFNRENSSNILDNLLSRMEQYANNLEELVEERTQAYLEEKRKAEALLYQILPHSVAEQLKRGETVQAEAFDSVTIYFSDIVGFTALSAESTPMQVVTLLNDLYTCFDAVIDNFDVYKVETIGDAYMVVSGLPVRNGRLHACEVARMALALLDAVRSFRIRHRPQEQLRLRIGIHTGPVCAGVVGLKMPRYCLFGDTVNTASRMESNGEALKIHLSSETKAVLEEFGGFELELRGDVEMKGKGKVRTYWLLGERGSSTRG
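HEK293 cells stably expressing human Npr1 and cGMP GloSensor pGS-40F, loaded 2 h with 2% GloSensor reagent, given compound 30 min at room temperature. Luminescence read before and 20 min after 0.1 nM hNppA.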
HEK293 tox = HEK 293 cell cytotoxicity | 94,000 compounds, 6.6% hits | Potency, µM (highest dose often 115 µM), for inactives: at the top dose activity change, negative = cytotoxicity, actives largely listed as inhibitors | HEK 293 viability, ATP luminescence (CellTiter-Glo), 48-72 h | AID 1345083; further: nearly all actives have a fitted effect of over 60% in size
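Cells seeded first (HEK 293, 250 cells/well), then compound added by pintool. Incubation ran 48 or 72 hr at 37 degree Celsius. CellTiter-Glo was added and luminescence imaged after 10 min at room temperature.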
The depositor's hits bear a star; [ ] = dose if it differs, or a comment. Unless noted, the call rests on the fitted dose curve; in most records, active means well fitted curve in the direction sought with a large enough effect; inconclusive means small, poorly fitted or top-dose-only effect, or another doubt; inactive means no such curve, though single readings can be large; an effect the other way counts as inactive or inconclusive. On the % scale 0 is the no-effect control and ±100 the full control effect; potency means the concentration at half of the fitted maximal effect.

What do the screens show for `COc1ccc(CC(=O)N[C@@H]2COCC[C@H]2OCc2ccccn2)cc1`?
GPT2 inhibitor: inconclusive; NIH3T3 tox: -3.8%; Luciferase inh: inactive; NPR1 antag: -3.6%; HEK293 tox: -20.6%

How did Cc1cc(-c2nccc3c(=O)cc(N(C)c4ccccc4)oc23)ccn1 do in these assays?
GPT2 inhibitor: 1.9%[88.5 µM]; NIH3T3 tox: 10µM*; Luciferase inh: inactive; NPR1 antag: -1.4%[70.6 µM]; HEK293 tox: inconclusive

What do the screens show for `CC1=C[C@@H](CNS(=O)(=O)c2ccc(C)cc2)[C@H](C(C)C)C[C@H]1CC(=O)N(C)Cc1cccnc1`?
GPT2 inhibitor: -5.1%; NIH3T3 tox: 11.2µM*; Luciferase inh: inactive; NPR1 antag: -18.5%; HEK293 tox: 44.7µM*

How did CN1CCC2(C1)CN(Cc1ccccc1)c1ccc(C(=O)NCCOc3ccccc3)cc12 (stereo not given) do in these assays?
GPT2 inhibitor: 0.4%; NIH3T3 tox: inconclusive; Luciferase inh: inactive; NPR1 antag: 0.5%; HEK293 tox: 31.6µM*

What do the screens show for `COc1ccc(-c2cc(N3CCCN(C(=O)c4ccccc4)CC3)n[nH]2)cc1`?
GPT2 inhibitor: -1.5%; NIH3T3 tox: -11.0%; Luciferase inh: inactive; NPR1 antag: 3.1%; HEK293 tox: inconclusive

What do the screens show for `C[S+](=O)([O-])c1ccc(-c2nccc3c(=O)cc(-c4cccnc4)oc23)cc1`?
GPT2 inhibitor: inconclusive; NIH3T3 tox: 25.1µM*; Luciferase inh: inactive; NPR1 antag: -2.7%[70.6 µM]; HEK293 tox: inconclusive

What do the screens show for `Cn1ncc(N2CCC(CNC(=O)c3ccccc3-c3ncn[nH]3)C2)cc1=O` (stereo not given)?
GPT2 inhibitor: 0.8%; NIH3T3 tox: 0.5%; Luciferase inh: inactive; NPR1 antag: 10.0%; HEK293 tox: -2.8%

How did CC(C)CCN1CCOc2cc(C(=O)Nc3ccc4cn[nH]c4c3)ccc2C1 do in these assays?
GPT2 inhibitor: 1.6%[88.5 µM]; NIH3T3 tox: inconclusive; Luciferase inh: inconclusive; NPR1 antag: -24.2%[70.6 µM]; HEK293 tox: 89.1µM*

Results for CNC(=O)c1cc(C2CC2)nc2c1c(C1CCN(C(=O)c3cccc(OC)c3)C1)nn2C (stereo not given) ?
NIH3T3 tox: inconclusive; HEK293 tox: 79.4µM*

How did CCC(=O)Nc1ccc(-c2c(-c3cc(OC)cc(OC)c3)nn(-c3ccc(C)cc3)c2OC(C)=O)cc1 do in these assays?
GPT2 inhibitor: 6.31µM*; NIH3T3 tox: -22.1%; Luciferase inh: inactive; NPR1 antag: -20.6%; HEK293 tox: inconclusive

What do the screens show for `COc1cc(OC)cc(C(=O)N2CCN(c3cc(-c4ccc(Cl)cc4)[nH]n3)CC2)c1`?
GPT2 inhibitor: inactive; NIH3T3 tox: 35.5µM*; Luciferase inh: inactive; NPR1 antag: inconclusive; HEK293 tox: inconclusive

What do the screens show for `Cc1ccccc1C(=O)N1CCc2nc(-c3ccccc3)nc(-c3ccc(Cl)cc3)c2C1`?
GPT2 inhibitor: inactive; NIH3T3 tox: inconclusive; Luciferase inh: inactive; NPR1 antag: -2.1%; HEK293 tox: inconclusive

How did Cc1cc(C)n(-c2cccc(CN(C)C(=O)C3CCC(=O)N(C4CCCC4)C3)c2)n1 (stereo not given) do in these assays?
GPT2 inhibitor: 0.1%; NIH3T3 tox: inconclusive; Luciferase inh: inactive; NPR1 antag: -6.3%; HEK293 tox: inconclusive

What do the screens show for `CCCS(=O)(=O)N1CC(N(Cc2cccnc2)CC(C)C)C1`?
GPT2 inhibitor: 3.5%; NIH3T3 tox: -29.0%; Luciferase inh: inactive; NPR1 antag: -1.8%; HEK293 tox: -27.3%

What do the screens show for `Cc1cc(F)ccc1OCC(=O)c1ccc2c(c1)N(C(C)C(=O)NCc1ccc(F)cc1)C(=O)CO2` (stereo not given)?
GPT2 inhibitor: inactive; NIH3T3 tox: inconclusive; Luciferase inh: inactive; NPR1 antag: -9.2%; HEK293 tox: 44.7µM*

What do the screens show for `CN(C)c1cccc(C(=O)N2CCN(c3cc(-c4ccc(Cl)cc4)[nH]n3)CC2)c1`?
GPT2 inhibitor: inactive; NIH3T3 tox: inconclusive; Luciferase inh: 28.2µM*; NPR1 antag: -24.1%; HEK293 tox: inconclusive

What do the screens show for `O=C(c1ccccc1)N1CCc2nc(-c3ccc(Cl)cc3)nc(-c3ccccc3)c2C1`?
GPT2 inhibitor: inactive; NIH3T3 tox: inconclusive; Luciferase inh: inactive; NPR1 antag: 5.3%; HEK293 tox: 22.4µM*

Source: PubChem (National Center for Advancing Translational Sciences (NCATS))
